# Laboratory results published in US20210230599, “STEM-LOOP COMPOSITIONS AND METHODS FOR INHIBITING INTERLEUKIN-8” (VITRISA THERAPEUTICS, INC., published 2021).
# Target: Interleukin-8 (IL8, CXCL8), C-terminal His-tagged (Homo sapiens, UniProt P10145 SEQ:1-72)
# Assay: competition; competition TR-FRET; L1 A to U, described as complete loss
# Details: tags: C-terminal 6xHis (Sino Biological); ssRNA; 2'-F G, 2'-OMe A/C/U, 5' C6NH2, 3' idT
# Protocol: To better understand the sequence requirements and to confirm the stem structures of members of the Aptamer 3 family as determined from sequence covariation analysis from both the primary and secondary (degenerate) selections, a series of variants which included mutations and deletions to the predicted stems were synthesized and screened (Table 24). Activity of each of these variants were tested using a time resolved competition TR-FRET assay in which the labeled parent Aptamer 3 was competed with increasing concentrations of unlabeled variants for binding to IL8 (FIG. 14). Briefly, 2-fold dilutions of thermally equilibrated aptamers were made in TR-FRET Buffer (50 mM MOPS, pH 7.4, 125 mM NaCl, 5 mM KCl, 50 μM CHAPS, 0.1 mg/mL BSA, 1 mM CaCl₂, and 1 mM MgCl₂). 5 μL of aptamer or control solution was added to 5 μl mix of 10 nM C-terminal His-tagged-IL8, 60 nM ALEXA FLUOR® 647-labeled Aptamer, and 5 nM anti-His-Eu (Perkin Elmer) in a black wall low volume 384 well plate (Greiner). […] The plate was read on a Biotek CYTATION™ 5 plate reader. […]
# To confirm the importance of this residue, molecules were made and tested in which either loop L1 was deleted entirely (Aptamer 40) or was mutated to 5′-U-3′(Aptamer 41). In both cases, there was a complete loss of activity (>10-fold) as determined by competition TR-FRET assay (Table 25 and FIG. 15).
row,Sequence,binding signal
1,GAUGUCGGUAGAUUACGGGUAGAGUGACCGCAUC,> 10 fold worse than Aptamer 3
